Screens: PubChem, National Center for Advancing Translational Sciences (NCATS)
In the library only some 8.3% were active in any assay of this set; here they are far more common.
MARV entry inh = Marburg virus entry inhibition | Marburg virus pseudotyped entry inhibition, cell reporter | Potency, µM (doses to about 37.8 µM), for inactives: at the top dose activity change, negative = inhibition, actives largely listed as inhibitors | 300,000 tested, 1.8% active | AID 540276; calls by dose curve; tested in HEK293 cells; also: potency is read from the fitted curve at half-maximal effect
FMDV inh = antivirals against foot and mouth disease virus; FMDV antiviral cell-based qHTS; Potency, µM (series often up to 57.9 µM), for inactives: at the highest dose activity change, negative = inhibition, actives largely listed as inhibitors; 410,000 tested, 1.2% active; AID 1159524; calls by dose curve; tested in HEK293T cells; also: read-out not given here; potency is read from the fitted curve at half-maximal effect; nearly all actives have a fitted effect of over 45% in size
Giardia FBPA inh = Giardia lamblia aldolase inhibition; Potency, µM (top dose mostly 59.6 µM), without a hit: at the highest dose activity, negative = inhibition, most hits filed as inhibitors; A8B2U2; purified Giardia FBPA; 290,000 tested, 0.71% active; also: potency is read from the fitted curve at half-maximal effect; nearly all actives have a fitted effect of over 55% in size
Target sequence (A8B2U2 whole entry, looked up): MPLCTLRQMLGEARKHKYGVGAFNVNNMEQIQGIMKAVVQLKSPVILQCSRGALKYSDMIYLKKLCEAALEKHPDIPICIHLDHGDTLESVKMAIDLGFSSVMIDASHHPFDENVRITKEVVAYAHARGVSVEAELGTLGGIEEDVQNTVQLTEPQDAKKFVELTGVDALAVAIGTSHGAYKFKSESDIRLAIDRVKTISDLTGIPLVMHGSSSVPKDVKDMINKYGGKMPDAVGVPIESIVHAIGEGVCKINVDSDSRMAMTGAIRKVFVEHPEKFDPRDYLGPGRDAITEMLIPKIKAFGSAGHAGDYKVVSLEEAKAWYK
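Giardia FBPA (40 nM reagent) was preincubated 10 min at RT with compound (up to 57.5 uM final), then substrate plus GAPDH/TPI/NAD/arsenate coupling system with diaphorase/resazurin was added; resorufin fluorescence (525/598 nm) was read after 20 min.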
HCV inh = HCV inhibition; 340,000 tested, 3.4% active; Huh7.5.1 HCVcc-Cre infection, luciferase reporter, 44 h; Potency, µM (doses to about 41.8 µM), inactives show at the top dose activity change, negative = inhibition, most hits filed as inhibitors; also: potency is read from the fitted curve at half-maximal effect
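Infectious HCVcc-Cre (~0.5 moi) was added to cells just after compound, with cells seeded 4 h earlier at 1,000 per well. Luciferase activity after 44 h culture reported infection; substrate was incubated 15 min at room temperature before reading.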
LASV entry inh = Lassa virus entry inhibition; Lassa virus pseudotype entry inhibition, cell reporter; 300,000 tested, 1.2% active; Potency, µM (series often up to 37.9 µM), for inactives: at the highest dose activity change, negative = inhibition, usual class: inhibitors; calls by dose curve; tested in HEK293 cells; also: potency is read from the fitted curve at half-maximal effect; nearly all actives have a fitted effect of over 50% in size
HCMV antiviral = inhibitors of human cytomegalovirus; HFF cells, HCMV-luciferase reporter, 72 h; stronger effect = lower value; AID 1259415; 410,000 tested, 4.5% active; activity change, negative = inhibition, % at 57.5 µM; in the data active = activity change below about -60%; inconclusive = no clear call, values can overlap the other calls; inactive = above about -39%
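Cell-based, HFFs, 1000 cells/well, 16 h 37C; cpds in DMSO + HCMV-luc, MOI 1 PFU/cell; 72 h 37C; OneGlo luminescence after 5 min RT; norm. to buffer vs Salinomycin 10uM.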
* marks the source's active call; other numbers are inactive results; ? = inconclusive; nt = no result given; + = active, no number; ! = a repeat was not active; [ ] = remark or other dose. Unless noted, calls follow the shape of the dose curve; as a rule, active = well fitted curve in the direction sought with a large enough effect; inconclusive = small, poorly fitted or top-dose-only effect, or another doubt; inactive = no such curve, though single readings can be large; an effect the other way counts as inactive or inconclusive. % is scaled to controls: 0 for no effect and ±100 for the full control effect.

SMILES	MARV entry inh	FMDV inh	Giardia FBPA inh	HCV inh	LASV entry inh	HCMV antiviral
CCOc1ccccc1/C=N/Nc1ccnc(=O)[nH]1	?	21.9%	-9.8%	11.2µM*	?	-98.7*
Cc1ccc(Cl)cc1NC(=O)CC(O)(C(F)(F)F)C(F)(F)F	?	nt	0.7%	22.4µM*	?	-102.0*
NC(N)=N/N=C(\N=Nc1ccccc1)c1ccc(Cl)cc1	?	9.0%	nt	?	15.8µM*	206.9
CCN(CC)CCn1c2ccccc2c2nc3ccc([N+](=O)[O-])cc3cc21	?	7.5%	-10.5%	?	?	-98.3*
CCN(CC)C(=O)N[C@H]1C=C2c3cccc4[nH]cc(c34)C[C@@H]2N(C)C1	nt	nt	-20.1%[21.7 µM]	nt	nt	nt
O=c1[nH]c2ccccc2n1C1CCN(C(CCc2ccccc2)c2nnnn2C2CCCC2)CC1 (centres undefined)	nt	35.5µM*	nt	nt	nt	-101.7*
O=C(c1ccco1)N1CCC2(CCN(Cc3ccncc3)CC2)CC1	nt	-7.3%	1.7%	nt	nt	nt
COc1ccc2[nH]c(C)c(CCN(Cc3cccs3)C(=S)Nc3ccc(F)cc3)c2c1	nt	-11.8%	?	11.2µM*	nt	nt
Cc1c(Cl)cccc1NC(=O)c1ccc2c(c1)CCCN2S(C)(=O)=O	21.9%[46.1 µM]	?	nt	nt	22.0%[46.1 µM]	-1.5
Cc1ccc2c(c1)C1C[N+](C)(CC(=O)c3ccc(Cl)cc3Cl)CCC1N2C(=O)c1ccc(F)cc1 (centres undefined)	nt	37.7%	nt	12.6µM*	nt	37.5
CCOC(=O)[C@]12Cc3c(cc(OC)c(OC)c3OC)[C@H]1N(Cc1ccccc1)C(=O)c1ccccc12	nt	-5.0%	nt	-29.5%	nt	1.9
COC(=O)c1sc2cc([N+](=O)[O-])cc(SCC(C)C)c2c1N	16.7%	-27.6%	0.9%	-21.9%	-19.2%	-63.5*
CCCCCCN1C[C@H](O)[C@@H](n2cc(-c3ccc(F)cc3)nn2)C[C@H]1c1ccc(C)cc1	nt	nt	nt	nt	25µM*	nt
CC(C)Oc1ccc(CNC(=O)CCCN2C(=O)c3cccnc3Oc3ccc(Cl)cc32)cc1	nt	-15.9%	nt	nt	1.8%[46.1 µM]	0.0
O=C1C[C@@H](O)[C@@H](O)[C@@H]2[C@H]3C(=O)N(c4ccc(F)cc4F)C(=O)[C@@H]3CC[C@@H]12	nt	nt	2.4%[12.9 µM]	nt	nt	nt
CCCCC(C(=O)NC1CCCC1)N(Cc1ccccc1)C(=O)c1snc(C(N)=O)c1N (centres undefined)	?	-14.3%	-3.1%	?	?	-60.8*
Cc1c(C)n(C)c2ccc(C(=O)NCCCN(C)C3CCCCC3)cc12	nt	?	0.0%	-19.5%	nt	29.6
CCc1ccccc1NC(=S)N(CCCN(C)C)Cc1cc2cc3c(cc2[nH]c1=O)OCO3	?	-13.1%	-2.7%	0.1%	11.6%	-75.2*
CCC(Oc1ccccc1)C(=O)Nc1cc(-c2ccccc2F)nn1-c1ccccc1 (centres undefined)	nt	?	nt	nt	-0.4%[46.1 µM]	8.6
Cc1ccc(CSc2nc(-c3ccc(C(C)(C)C)cc3)nc3cc(=O)[nH]n23)cc1	nt	-12.5%	nt	nt	12.3%[46.1 µM]	-105.4*
CC(C)C(=O)Nc1cccc(S(=O)(=O)c2cccc(NC(=O)C(C)C)c2)c1	?	0.0%	-1.6%	?	0.631µM*	-24.9
C=CC[C@]12C=C(OC)C(=O)C(OC)=C1O[C@@H](c1ccc3c(c1)OCO3)[C@H]2C	nt	-17.5%	nt	?	nt	30.8
COc1ccc2cc([S+]([O-])Cc3ncc(C)c(OC)c3C)nc2c1	5.4%	nt	nt	nt	15.4%	nt
C=C(C(=O)O)[C@@H]1CC[C@@]2(C)CCC[C@](C)(O)[C@@H]2C1	nt	0.0%	5.4%	nt	nt	nt
CN(C)CCCNc1ncnc2scc(-c3ccccc3)c12	?	-12.0%	?	?	-9.0%	-9.6
SMILES	MARV entry inh	FMDV inh	Giardia FBPA inh	HCV inh	LASV entry inh	HCMV antiviral
COc1cccc(/C=N/Nc2ccnc(=O)[nH]2)c1O	?	-11.2%	-9.6%	2.24µM*	?	-93.6*
COc1ccc(CC(=O)Nc2nc(C(C)(C)C)cs2)cc1	?	?	0.7%	10µM*	4.47µM*	?
CCCCCn1c(=O)[nH]c2cc(C(=O)NCCN3CCC(C)CC3)ccc2c1=O	0.4%[46.1 µM]	-26.4%	1.4%	?	?	nt
CCOC(=O)c1c(NC(=O)c2cccs2)sc2c1CC(C)(C)OC2	?	?	0.3%	7.94µM*	-10.8%	-34.3
COc1ccc(-c2csc3ncnc(Nc4ccc(OC)cc4OC)c23)cc1	nt	-27.7%	nt	nt	-8.7%[46.1 µM]	?
COCC(=O)Nc1cc(Cl)ccc1C	16.1%[46.1 µM]	-17.7%	-2.8%	-2.6%	16.4%	-30.5
CC(=O)N(c1ccc(N(C(C)=O)S(=O)(=O)c2ccccc2)cc1)S(=O)(=O)c1ccccc1	1.3%[46.1 µM]	1.4%	7.7%	8.7%	?	-11.4
COCCNC(=O)CSc1nc(-c2ccccc2C)nc2c1c(=O)n(C)c(=O)n2C	nt	-16.0%	nt	nt	-27.2%[46.1 µM]	1.2
CC1CCc2c(sc(NC(=O)CSc3ncn[nH]3)c2C#N)C1 (centres undefined)	nt	?	11.5%	11.2µM*	nt	-66.1*
CN(C)CCCNC(=S)N(Cc1cccs1)Cc1cc2cc3c(cc2[nH]c1=O)OCCO3	23.1µM*	-15.7%	1.1%	2.51µM*	?	-4.3
CNC(=S)N(CCc1c(C)[nH]c2ccc(C)cc12)Cc1cccs1	nt	-9.0%	-6.6%	10µM*	nt	26.6
CN(C)S(=O)(=O)c1cccc(NC(=S)N/N=C/c2ccc(O)c(O)c2O)c1	-26.8%[46.1 µM]	0.0%	15.8µM*	-22.8%	-16.3%	-30.3
CC(=O)N1/C(=C/c2ccc(N(C)C)cc2)C(=O)c2ccccc21	12.6µM*	20µM*	-10.4%	24.6%	?	6.8
N#Cc1c(NC(=O)COC(=O)c2ccc(O)cc2O)sc2c1CCC2	nt	-18.3%	nt	7.08µM*	nt	?
CCn1c(=O)c(C(=O)Nc2ncccc2C)c(O)c2ccccc21	?	-12.4%	-25.1%	10µM*	-8.6%	?
CCOC(=O)c1c(NC(=O)C2C3C=CC(C3)C2C(=O)O)sc2c1CC(C)(C)OC2 (centres undefined)	19.1%[46.1 µM]	-23.3%	10.9%	8.6%	-10.0%	-36.1
COc1cc(/C=N/NC(=S)Nc2cccc(S(=O)(=O)N(C)C)c2)cc(OC)c1O	19.5%	-14.0%	-16.2%	-8.5%	-0.6%	0.0
Cc1ccc(NC(=O)C2CCN(c3cc(C)nc4c(-c5ccc(Cl)cc5)c(C)nn34)CC2)c(C)c1	?	-14.3%	nt	nt	?	4.6
COc1ccc(OC)c(-c2csc(NC(=O)COC(=O)C3(C)CC3(Cl)Cl)n2)c1 (centres undefined)	nt	?	nt	14.1µM*	nt	10.6
CCNc1ncc2nc(-c3cc(F)cc(F)c3)c(=O)n(C)c2n1	nt	7.2%	0.5%	nt	nt	nt
CCOc1ccc(NC(=S)N(CCc2c(C)[nH]c3ccc(C)cc23)Cc2ccco2)cc1	?	-19.9%	-1.1%	11.2µM*	?	?
